Percent Effect data for ten molecules are collected here from ChEMBL document CHEMBL3988442, “University of Dundee, Small-Polar-MMV Screening Library” (2021).

For some assays here: Results with a measured potency or affinity are listed apart.

Parameters in all cases: scale not given: direction of the effect not stated beside the values
Test [1] concerns the target Protein translocase subunit SecA (Escherichia coli (strain K12)) (UniProt P10408). Briefly: Assay to Identify E. coli SecA ATPase Inhibitors. In kind it is functional. The following applies: 30 µM.
The target of test [2] is T1, Ubiquitin-activating enzyme e1, putative (Leishmania donovani (strain BPK282A1)) (UniProt E9BSI1).
T1 sequence (whole entry): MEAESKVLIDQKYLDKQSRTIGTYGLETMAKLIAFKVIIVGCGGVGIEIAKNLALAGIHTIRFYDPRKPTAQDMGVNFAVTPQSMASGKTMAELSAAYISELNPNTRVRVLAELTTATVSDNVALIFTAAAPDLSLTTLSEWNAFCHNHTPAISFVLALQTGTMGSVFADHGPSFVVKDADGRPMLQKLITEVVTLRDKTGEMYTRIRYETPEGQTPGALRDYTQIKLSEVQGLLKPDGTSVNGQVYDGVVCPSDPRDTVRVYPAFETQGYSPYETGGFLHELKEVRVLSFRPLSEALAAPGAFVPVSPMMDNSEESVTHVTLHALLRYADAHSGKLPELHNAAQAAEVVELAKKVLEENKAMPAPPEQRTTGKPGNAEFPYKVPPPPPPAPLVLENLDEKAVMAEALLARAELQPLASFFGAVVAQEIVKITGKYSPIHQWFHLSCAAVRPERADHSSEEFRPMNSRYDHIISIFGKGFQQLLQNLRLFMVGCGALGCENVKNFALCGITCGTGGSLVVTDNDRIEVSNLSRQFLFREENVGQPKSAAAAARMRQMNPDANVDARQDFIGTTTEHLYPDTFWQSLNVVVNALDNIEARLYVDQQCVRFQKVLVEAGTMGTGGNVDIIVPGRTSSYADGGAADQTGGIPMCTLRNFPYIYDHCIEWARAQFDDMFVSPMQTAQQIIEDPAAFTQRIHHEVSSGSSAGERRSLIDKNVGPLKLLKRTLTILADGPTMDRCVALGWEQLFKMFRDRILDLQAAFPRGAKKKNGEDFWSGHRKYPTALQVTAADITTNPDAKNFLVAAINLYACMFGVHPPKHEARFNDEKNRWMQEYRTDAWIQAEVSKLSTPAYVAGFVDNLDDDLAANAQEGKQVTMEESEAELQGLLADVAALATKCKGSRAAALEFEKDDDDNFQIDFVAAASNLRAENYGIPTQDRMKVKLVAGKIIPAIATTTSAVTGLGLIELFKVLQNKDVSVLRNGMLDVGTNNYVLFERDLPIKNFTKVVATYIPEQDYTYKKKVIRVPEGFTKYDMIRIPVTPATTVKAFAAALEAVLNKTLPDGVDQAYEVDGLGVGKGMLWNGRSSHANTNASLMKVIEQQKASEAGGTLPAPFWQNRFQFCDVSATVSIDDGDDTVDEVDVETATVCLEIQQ
Briefly: Leishmania donovani Ubiquitin Activating Enzyme (LdE1). The settings on record: 30 µM. In kind it is functional.

For test [3], the target named is AMP-activated protein kinase, AMPK (Homo sapiens) (UniProt P54646+O43741+P54619+Q9UGJ0+Q9Y478+Q13131+Q9UGI9). Briefly: AMP-dependent Kinase enzyme assay. An in vitro enzyme assay that detects ADP turnover that is directly proportional to AMPK activity. This uses naive AMPK that is activated during the assay with MK-8722. In kind it is functional. The settings on record: 30 µM.

In test [4] the target is Sialic acid-binding Ig-like lectin 9 (Homo sapiens) (UniProt Q9Y336). Briefly: Hs-Siglec9 ALPHAscreen SOP 20170721. The settings on record: 10 µM. (In general: Bead proximity is the source of the signal in Alpha formats.)
The test system of a further test is Trypanosoma cruzi. The test can be described thus: Trypanosoma cruzi phosphomannomutase and mannose-1-phosphate guanylyltransferase assay. The format is functional. The following applies: 10 µM.
Test [5] concerns the target T2, Arginase-2, mitochondrial (Homo sapiens) (UniProt P78540).
T2 sequence (whole entry): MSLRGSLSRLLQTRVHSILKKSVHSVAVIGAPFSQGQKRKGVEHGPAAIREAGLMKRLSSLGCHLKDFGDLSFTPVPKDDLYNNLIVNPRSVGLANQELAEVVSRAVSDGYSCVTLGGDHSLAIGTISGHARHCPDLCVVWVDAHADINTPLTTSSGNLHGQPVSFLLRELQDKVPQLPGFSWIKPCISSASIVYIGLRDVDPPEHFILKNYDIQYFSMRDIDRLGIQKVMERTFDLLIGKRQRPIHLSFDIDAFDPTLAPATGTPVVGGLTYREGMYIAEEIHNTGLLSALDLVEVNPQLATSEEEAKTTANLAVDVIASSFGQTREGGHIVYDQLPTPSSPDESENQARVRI
Briefly: in vitro enzyme assay to detect the production of urea directly proportional to the activity of Arginase II. Also: in the data most compounds retested in dose-response had high values. In kind it is functional. The settings on record: 33.3 µM.

The target of test [6] is T3, Proteasome subunit beta (Trypanosoma cruzi) (UniProt O96673).
T3 sequence (whole entry): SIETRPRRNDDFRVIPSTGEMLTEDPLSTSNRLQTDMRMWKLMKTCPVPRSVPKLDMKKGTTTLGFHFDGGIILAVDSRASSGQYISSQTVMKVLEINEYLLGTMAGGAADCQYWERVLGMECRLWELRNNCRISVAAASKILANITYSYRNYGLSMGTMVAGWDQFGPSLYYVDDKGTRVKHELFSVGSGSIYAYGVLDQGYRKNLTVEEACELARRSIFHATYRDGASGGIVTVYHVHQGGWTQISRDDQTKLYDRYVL
Briefly: Trypanosoma cruzi proteasome chymotrypsin-like activity (TcProtChymo) assay. Also: in the data most compounds retested in dose-response had high values. In kind it is functional. The following applies: 9.37 µM.

The next test is filed under the species Homo sapiens. The test can be described thus: To identify inhibition of the IFN signalling (Jak-Stat) pathway via expression of an eGFP reporter gene under the control of an IFN-stimulated response element (ISRE) containing MxA promoter. The following applies: 30 µM. The format is functional. A general note: A reporter such as luciferase makes a cellular process visible.

The target in test [7] is T4, Tyrosyl-tRNA synthetase, putative (Trypanosoma cruzi (strain CL Brener)) (UniProt Q4DSP6).
T4 sequence (whole entry): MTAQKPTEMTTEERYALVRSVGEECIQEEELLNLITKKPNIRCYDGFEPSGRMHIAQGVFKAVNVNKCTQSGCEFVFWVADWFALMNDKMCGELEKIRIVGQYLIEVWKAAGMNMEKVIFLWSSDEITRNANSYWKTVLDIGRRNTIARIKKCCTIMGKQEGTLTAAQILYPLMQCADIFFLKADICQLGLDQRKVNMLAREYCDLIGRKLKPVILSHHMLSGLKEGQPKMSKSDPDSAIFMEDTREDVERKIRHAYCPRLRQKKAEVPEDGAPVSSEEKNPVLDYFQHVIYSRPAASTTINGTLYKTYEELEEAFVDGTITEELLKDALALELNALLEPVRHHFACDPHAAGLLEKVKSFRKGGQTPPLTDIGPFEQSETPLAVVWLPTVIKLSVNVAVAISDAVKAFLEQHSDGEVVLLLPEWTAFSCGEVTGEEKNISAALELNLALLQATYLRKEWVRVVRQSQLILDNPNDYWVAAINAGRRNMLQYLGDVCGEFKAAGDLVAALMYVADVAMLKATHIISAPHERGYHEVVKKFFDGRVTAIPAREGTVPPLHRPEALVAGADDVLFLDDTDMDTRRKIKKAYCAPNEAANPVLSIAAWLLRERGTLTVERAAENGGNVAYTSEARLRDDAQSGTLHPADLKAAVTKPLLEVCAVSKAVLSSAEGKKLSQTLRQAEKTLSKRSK
The test can be described thus: Trypanosoma cruzi tyrosyl tRNA synthetase (TcYRS) _High Tyrosine SOP. Also: in the data most compounds retested in dose-response had high values. In kind it is functional. The settings on record: 30 µM.

In test [8] the target is T4, Tyrosyl-tRNA synthetase, putative (Trypanosoma cruzi (strain CL Brener)). Briefly: Trypanosoma cruzi tyrosyl tRNA synthetase (TcYRS) SOP. In kind it is functional. The settings on record: 30 µM.
The target of test [9] is Chromo domain-containing protein 1 (Saccharomyces cerevisiae (strain ATCC 204508 / S288c) (Baker's yeast)) (UniProt P32657). The test can be described thus: ScCHD-1 Enzyme Inhibition Assay. Also: in the data most compounds retested in dose-response had high values. The format is functional. The following applies: 30 µM.
Chain of Chromo domain-containing protein 1 (Saccharomyces cerevisiae (strain ATCC 204508 / S288c) (Baker's yeast)) (P32657 whole entry, the tested form may be a part): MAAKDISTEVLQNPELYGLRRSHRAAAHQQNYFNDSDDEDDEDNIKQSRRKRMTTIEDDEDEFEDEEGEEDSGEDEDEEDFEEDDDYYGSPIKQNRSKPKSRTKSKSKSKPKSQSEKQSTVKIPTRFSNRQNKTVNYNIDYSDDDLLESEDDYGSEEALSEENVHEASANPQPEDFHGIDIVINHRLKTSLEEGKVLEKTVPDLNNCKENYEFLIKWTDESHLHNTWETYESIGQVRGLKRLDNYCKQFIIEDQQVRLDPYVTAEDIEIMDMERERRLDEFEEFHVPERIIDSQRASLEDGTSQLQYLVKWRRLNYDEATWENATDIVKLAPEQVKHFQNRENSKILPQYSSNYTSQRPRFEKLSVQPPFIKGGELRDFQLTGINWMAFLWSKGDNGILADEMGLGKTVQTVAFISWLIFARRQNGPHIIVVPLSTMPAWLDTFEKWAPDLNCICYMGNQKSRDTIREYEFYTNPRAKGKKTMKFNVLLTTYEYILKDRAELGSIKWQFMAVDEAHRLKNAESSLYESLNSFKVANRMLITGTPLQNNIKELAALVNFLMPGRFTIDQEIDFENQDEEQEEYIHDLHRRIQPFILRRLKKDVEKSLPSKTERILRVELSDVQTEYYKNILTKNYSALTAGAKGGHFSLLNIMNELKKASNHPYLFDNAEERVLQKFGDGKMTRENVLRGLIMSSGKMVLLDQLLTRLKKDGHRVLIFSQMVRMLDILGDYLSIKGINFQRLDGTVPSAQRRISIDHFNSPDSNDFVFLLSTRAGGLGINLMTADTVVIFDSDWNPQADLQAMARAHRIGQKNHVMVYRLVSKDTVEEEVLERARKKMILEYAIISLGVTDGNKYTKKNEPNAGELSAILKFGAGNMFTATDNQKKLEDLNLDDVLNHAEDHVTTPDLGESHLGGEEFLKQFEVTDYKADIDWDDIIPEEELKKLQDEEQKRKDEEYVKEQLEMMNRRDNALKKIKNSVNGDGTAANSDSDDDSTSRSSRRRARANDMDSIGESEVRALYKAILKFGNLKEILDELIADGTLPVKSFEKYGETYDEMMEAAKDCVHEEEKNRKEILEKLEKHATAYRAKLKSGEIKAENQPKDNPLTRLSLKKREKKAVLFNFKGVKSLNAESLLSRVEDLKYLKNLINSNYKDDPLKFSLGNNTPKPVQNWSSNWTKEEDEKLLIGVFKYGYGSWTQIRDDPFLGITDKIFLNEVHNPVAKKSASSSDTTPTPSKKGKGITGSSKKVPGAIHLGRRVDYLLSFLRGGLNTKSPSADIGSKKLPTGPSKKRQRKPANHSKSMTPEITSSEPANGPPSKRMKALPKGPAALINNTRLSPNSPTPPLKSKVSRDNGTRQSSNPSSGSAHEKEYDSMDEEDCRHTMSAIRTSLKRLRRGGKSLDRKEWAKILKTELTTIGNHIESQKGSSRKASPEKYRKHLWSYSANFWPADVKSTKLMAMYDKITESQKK

Chain of Protein translocase subunit SecA (Escherichia coli (strain K12)) (P10408 whole entry): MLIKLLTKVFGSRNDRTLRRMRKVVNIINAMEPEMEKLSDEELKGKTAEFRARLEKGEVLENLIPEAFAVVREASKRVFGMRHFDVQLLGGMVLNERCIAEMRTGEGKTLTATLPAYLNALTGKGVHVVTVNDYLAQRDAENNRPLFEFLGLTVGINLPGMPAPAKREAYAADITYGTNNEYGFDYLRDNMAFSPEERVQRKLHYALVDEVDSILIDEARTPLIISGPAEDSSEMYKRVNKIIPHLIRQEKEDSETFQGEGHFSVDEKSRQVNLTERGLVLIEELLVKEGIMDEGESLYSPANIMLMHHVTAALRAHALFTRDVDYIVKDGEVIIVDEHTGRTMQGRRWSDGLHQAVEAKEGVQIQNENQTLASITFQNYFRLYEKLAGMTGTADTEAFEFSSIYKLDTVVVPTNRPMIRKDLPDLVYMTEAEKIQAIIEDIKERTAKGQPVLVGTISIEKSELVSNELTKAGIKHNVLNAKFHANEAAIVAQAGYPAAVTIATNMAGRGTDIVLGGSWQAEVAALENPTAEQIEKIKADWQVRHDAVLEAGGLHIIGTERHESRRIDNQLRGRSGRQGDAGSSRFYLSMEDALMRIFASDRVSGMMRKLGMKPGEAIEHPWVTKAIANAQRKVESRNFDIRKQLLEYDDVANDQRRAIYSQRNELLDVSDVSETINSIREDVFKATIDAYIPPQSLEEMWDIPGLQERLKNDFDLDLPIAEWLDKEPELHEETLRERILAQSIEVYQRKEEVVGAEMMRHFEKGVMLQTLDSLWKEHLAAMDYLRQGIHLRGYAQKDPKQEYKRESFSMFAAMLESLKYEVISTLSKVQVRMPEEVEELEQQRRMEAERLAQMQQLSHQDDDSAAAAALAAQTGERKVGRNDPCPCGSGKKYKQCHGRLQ
Chain of Sialic acid-binding Ig-like lectin 9 (Homo sapiens) (Q9Y336 whole entry): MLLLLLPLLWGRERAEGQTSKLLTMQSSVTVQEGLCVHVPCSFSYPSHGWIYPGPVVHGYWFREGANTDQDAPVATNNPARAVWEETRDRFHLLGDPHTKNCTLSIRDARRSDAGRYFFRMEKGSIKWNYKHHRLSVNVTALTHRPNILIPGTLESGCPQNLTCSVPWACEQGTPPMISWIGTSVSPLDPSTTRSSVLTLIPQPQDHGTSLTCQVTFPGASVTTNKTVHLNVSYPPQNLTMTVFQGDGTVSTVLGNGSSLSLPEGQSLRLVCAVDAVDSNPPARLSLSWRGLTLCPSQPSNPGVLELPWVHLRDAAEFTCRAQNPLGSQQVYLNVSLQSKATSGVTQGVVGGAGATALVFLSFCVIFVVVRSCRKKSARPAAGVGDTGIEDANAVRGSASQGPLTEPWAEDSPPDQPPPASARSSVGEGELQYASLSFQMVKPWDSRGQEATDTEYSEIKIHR

For `O=C(Cn1cccnc1=O)NC(Cc1ccsc1)c1ccccn1` (stereo not given), the Percent Effect is -10% in [1]; 14.9% in [2]; 0.845% in test [3]; 8.55% in [4]; 1.98% in the test on Trypanosoma cruzi; 0.232% in test [5]. Further, the Percent Effect in [6] is 5.3%; in the test filed under Homo sapiens, 2.88%; in test [7], 5.38%; in [8] it was 9.09%; in [9] it was -19.6%.

On to `NCC(c1ccccc1)N1CCc2sccc2C1` (stereo not given), for which the Percent Effect in test [1] was -1.09%; in [2] it was 7.89%; in test [3], -9.46%; in [4] it was -3.01%; with Trypanosoma cruzi, -3.41%; in test [5], -5.92%. The Percent Effect in test [6] is 17.6%; in the test listed under Homo sapiens it was 5.62%; in test [7], 8.51%; in test [8], 18.2%; in test [9], -3.07%.

As to `O=S(=O)(C1CC1)N1CCC2(COCc3cnc(N4CCOCC4)nc32)C1` (stereo not given), the Percent Effect is 1.84% in test [1]; 14.7% in test [2]; 1.88% in test [3]; -4.21% in test [4]; -2.55% with Trypanosoma cruzi; -6.16% in test [5]. The Percent Effect is 9.61% in test [6]; 13.3% in the test filed under Homo sapiens; 1.06% in test [7]; 5.13% in [8]; -7.85% in test [9].

In the case of `OC(CN1CCN(Cc2ccc(F)c(F)c2)CC1)C1CC1` (stereo not given), the Percent Effect was -3.08% in test [1]; 8.22% in test [2]; 2.45% in [3]; 0.902% in test [4]; 5.68% with Trypanosoma cruzi; -1.82% in test [5]. Also, the Percent Effect in [6] was 8.16%; in the test filed under Homo sapiens, 13.1%; in test [7], 6.45%; in [8], 20%; in test [9] it was -6.1%.

As to `CCN(CC)C(=O)Cn1ccc2cc(NC(=O)C3CCCO3)ccc21` (stereo not given), the Percent Effect was -3.96% in [1]; 26.3% in [2]; -13.9% in test [3]; 1.14% in [4]; 6.39% in the test with Trypanosoma cruzi; -1.53% in [5]. Moreover, the Percent Effect is 16.5% in test [6]; 2.47% in the test listed under Homo sapiens; 6.37% in test [7]; 17.1% in test [8]; -14.2% in test [9].

Take `CCc1c(C(=O)NCC(=O)OCC2CC2)cnn1-c1ccc(C)cc1`: the Percent Effect in test [1] is -5.86%; in [2], 22.8%; in test [3], 2.14%; in [4], -2.84%; with Trypanosoma cruzi, 9.54%; in [5] it was 0.38%. For the same molecule, the Percent Effect in test [6] was 10.7%; in the test listed under Homo sapiens it was 29%; in test [7], 6.4%; in test [8] it was 24.1%; in test [9] it was -9.54%.

With `Cc1cc(C)n(CC2CCCN2C(=O)c2c[nH]c3ncccc23)n1` (stereo not given), the Percent Effect was -3.09% in [1]; -2.7% in test [2]; 10.7% in [3]; 5.96% in test [4]; -4.18% in the test with Trypanosoma cruzi; 4.99% in [5]. The Percent Effect is -3.05% in [6]; 24.1% in the test listed under Homo sapiens; -0.99% in test [7]; -6.1% in test [8]; 12.6% in [9].

Regarding `Cc1cc(Nc2nc(C)cs2)nc(C2CCCCN2CCO)n1` (stereo not given), the Percent Effect in test [1] is -0.14%; in test [2] it was 1.35%; in test [3] it was -0.107%; in [4], -8.52%; with Trypanosoma cruzi, 7.12%; in [5], -5.34%. Also, the Percent Effect in test [6] was 13.9%; in the test listed under Homo sapiens it was -9.01%; in test [7] it was 4.3%; in test [8], 11.7%; in test [9], -23.2%.

`CCc1ccccc1-n1nnc(C(=O)O)c1-c1ccccn1`: the Percent Effect in [1] is -2.26%; in test [2] it was 13.2%; in [3], 1.03%; in [4], -0.0352%; in the test on Trypanosoma cruzi, 1.85%; in test [5] it was 1.18%. Further, the Percent Effect in [6] was 23.5%; in the test filed under Homo sapiens, -17.6%; in [7] it was 4.25%; in [8], 13%; in test [9], -6.21%.

In the case of `O=C(c1cnccn1)N1CCN(Cc2csc(-c3ccccc3)n2)CC1`, the Percent Effect in [1] was -3.77%; in [2] it was -2.7%; in [3], 9.72%; in [4], -0.413%; with Trypanosoma cruzi, -6.04%; in [5] it was 0.185%. Moreover, the Percent Effect was 0.898% in test [6]; 19.6% in the test filed under Homo sapiens; -4.95% in [7]; -1.22% in test [8]; 7.87% in [9].
